# Measured values as given in PubChem BioAssay (Tox21).
# Unmarked numbers belong to inactive results. The source made the active and inactive calls. Calls come from the whole dose curve; as a rule, active = well fitted curve in the direction sought with a large enough effect in the repeat runs; inconclusive = weak or mixed curves; inactive = flat fitted curve, though single readings scatter.
# Test: qHTS assay to test for compound auto fluorescence at 460 nm (blue) in HEK293 cells (AID 720678)
# Settings: blue autofluorescence 405/460 nm; series mostly up to 91.3 µM; fluorescence, % of triamterene: at the top concentration
# Description: National Center for Advancing Translational Sciences [NCATS]
# NIH Chemical Genomics Center [NCGC]
# U.S. Environmental Protection Agency [EPA]
# National Institutes of Environmental Health Sciences [NIEHS]
# National Toxicology Program [NTP]
# U.S. Food and Drug Administration [FDA]
# Compound auto fluorescence often interferes with screening of the compound library against various biological targets and signaling pathways. Some of these compounds may have fluorophoric properties. Such properties may interfere with the assay outputs resulting in false positives and/or negatives. To decrease such complications and ensure the compound activities are relevant in terms of biological response, the Tox21 10K compound library was screened for auto fluorescence.
# From the fluorophores used as reporter signals in our screening assays, the auto fluorescence equivalencies of compounds against three fluorophores have been evaluated: Triamterene, Fluorescein and Rose Bengal sodium for blue, green and red fluorescence, respectively. The fluorescence intensities were measured using Excitation/Emission wavelengths at 405/460nm, 485/535nm and 540/590nm for blue, green and red labels, respectively. This assay includes the blue fluorescence data.
# Tox21 Assay Protocol Summary:
# 2,000 HEK293 cells in 5 uL of culture medium containing 10% dialyzed FBS per well were dispensed into black wall/clear bottom 1536-well plates using a Multidrop Combi Dispenser (Thermo Scientific). The assay plates were incubated for 4-5 hr at 37C to allow cell attachment to the well bottom, followed by the transfer of 23 nL compound or DMSO vehicle by a pintool work station (Kalypsys, San Diego, CA). After the assay plates were incubated overnight at 37C and 5% CO2, fluorescence intensities in the assay plates were measured by an Envision (PerkinElmer, Shelton, CT) plate reader using three labels for measuring blue, green and red fluorescence at […] 460, 535 and 590nm respectively.
# % is set by controls: 0 for no effect and ±100 for the full control effect.
SMILES,"fluorescence, % of triamterene",outcome
O=C(O)C(Br)CBr (stereo not given),-0.0783% [at 95.7 µM],–
O=[N+]([O-])c1cccc(O)c1,-0.36%,–
Cc1ncc(CNC(=O)N(CCCl)N=O)c(N)n1,0.0102% [at 46 µM],–
CCC1(c2ccccc2)C(=O)NC(=O)NC1=O,–,inactive
CCOP(=S)(OCC)SCSP(=S)(OCC)OCC,-0.222%,–
O=CNC(N1CCN(C(NC=O)C(Cl)(Cl)Cl)CC1)C(Cl)(Cl)Cl (stereo not given),-0.0332%,–
COC(=O)C(C)Oc1ccc(Oc2ccc(Cl)cc2Cl)cc1 (stereo not given),-0.0138%,–
[Cl][Sn]([Cl])([Cl])[Cl],-0.0208% [at 95.7 µM],–
O=[N+]([O-])c1ccc(CBr)cc1,-0.0263% [at 95.7 µM],–
Cc1ncc2n1-c1ccc(Cl)cc1C(c1ccccc1F)=NC2,0.133% [at 46 µM],–
ClCCOCOCCCl,-0.583% [at 95.7 µM],–
Oc1c(Cl)cccc1Cl,0.0103%,–
CNC(=O)Oc1ccccc1C1OCCO1,0.0182%,–
COc1cccc2c1cc([N+](=O)[O-])c1c(C(=O)O)cc3c(c12)OCO3,-0.325%,–
C[C@H]1CCC[C@H](O)CCCCCc2cc(O)cc(O)c2C(=O)O1,–,inactive
CC(CCc1ccccc1)NC(C)C(O)c1ccc(O)cc1 (stereo not given),-0.0738% [at 46 µM],–
CC(N)=S,0.0026%,–
OCCSCSCCO,-0.185%,–
CC(=O)CCc1ccc2c(c1)OCO2,-0.0934%,–
O=C1OC(c2ccc(O)c(S(=O)(=O)O)c2)(c2ccc(O)c(S(=O)(=O)O)c2)c2c(Br)c(Br)c(Br)c(Br)c21,-0.34% [at 46 µM],–

SMILES,"fluorescence, % of triamterene",outcome
CC1CCC(=O)O1 (stereo not given),0.112%,–
CCC(=O)c1ccccc1,-0.0188%,–
CCCCc1ccc(O)cc1,-0.0008%,–
CCC(Cl)[N+](=O)[O-] (stereo not given),0.0119% [at 95.7 µM],–
COCC(=O)N(c1c(C)cccc1C)N1CCOC1=O,-0.0334%,–
CC(C)CC#N,0.107% [at 95.7 µM],–
OC(c1ccccc1)(c1ccccc1)C1CCNCC1,-0.0368% [at 18.6 µM],–
O=C(CCCN1CCC(n2c(=O)[nH]c3ccccc32)CC1)c1ccc(F)cc1,0.114% [at 18.6 µM],–
COc1ncc(F)c2nc(S(=O)(=O)Nc3c(F)cccc3F)nn12,-0.0576%,–
CCCCOC(=O)c1ccccc1C(=O)O,0.0233%,–
CNNC,0.0294% [at 95.7 µM],–
COc1cc(OC)nc(NC(=O)NS(=O)(=O)c2ncccc2OCC(F)(F)F)n1,-0.0349%,–
CCC#N,-0.0185% [at 95.7 µM],–
CCS(=O)(=O)CCSP(=O)(OC)OC,0.0579%,–
O=C(O)c1cccc(Cl)c1,-0.0958%,–
ClC(Br)Br,-0.0103%,–
CC(Oc1ccc(Oc2ncc(C(F)(F)F)cc2Cl)cc1)C(=O)O (stereo not given),0.248%,–
CC(CC(C#N)(c1ccccc1)c1ccccc1)N(C)C (stereo not given),-0.027%,–
CCCSP(=S)(OCC)Oc1ccc(Cl)cc1Cl (stereo not given),0.022%,–
COP(=S)(OC)Oc1ccc(S(N)(=O)=O)cc1,-0.11% [at 46 µM],–
